Experiment [1] is described as follows: A CellTox Green Cytotoxicity Assay to monitor cytotoxicity in HepG2 cells - 16 hour (AID 1224876). Also: nearly all actives have a fitted effect of over 45% in size. The gist of the method: (§1)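 HepG2, 600 cells/well premixed w/ CellTox Green; 5 h settle, 37 C/5% CO2; pintool cpd add (DMSO); 37 C, 40 h; fluorescence read at 0, 8, 16, 24, 32, 40 h.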
Experiment [2] is described as follows: qHTS RealTime-Glo MT Cell Viability Assay in HepG2 cells - 32 hour (AID 1224877). Also: nearly all actives have a fitted effect of over 55% in size. Summed up:
(§2)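 qHTS, HepG2, 600 cells/well, RealTime-Glo (NanoLuc + prosubstrate) added with cells; 5 h preincubation; DMSO compound addition; 37 C; luminescence at 0/8/16/24/32/40 h.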
A general note: qHTS replaces the single test concentration by a dilution series.

Experiment [3] is described as follows: A CellTox Green Cytotoxicity Assay to monitor cytotoxicity in HepG2 cells - 24 hour (AID 1224878). Also: nearly all actives have a fitted effect of over 45% in size. Summed up: as §1
Experiment [4] in a line: A CellTox Green Cytotoxicity Assay to monitor cytotoxicity in HepG2 cells - 40 hour (AID 1224879). Also: nearly all actives have a fitted effect of over 40% in size. Summed up:
as §1

The nature of experiment [5]: qHTS RealTime-Glo MT Cell Viability Assay in HEK293 cells - 0 hour (AID 1224880). Also: top concentration of the series differs between compounds; nearly all actives have a fitted effect of over 45% in size. Summed up: (§3)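 Luminescence readout at each listed time point; HEK293, 600 cells/well, RealTime-Glo MT reagent added with cells; compounds pinned (23 nL in DMSO) after 5 h at 37 C; continuous culture at 37 C.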
Experiment [6] can be described thus: A CellTox Green Cytotoxicity Assay to monitor cytotoxicity in HEK293 cells - 32 hour (AID 1224881). Also: nearly all actives have a fitted effect of over 40% in size. Summed up: (§4)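 Read-out: fluorescence of a cell-impermeant cyanine dye staining DNA of dead cells, proportional to cytotoxicity. HEK293, 600 cells/well with reagent, compound (23 nL DMSO) added after 5 h; reads at 0, 8, 16, 24, 32, 40 h.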
Experiment [7] can be described thus: A CellTox Green Cytotoxicity Assay to monitor cytotoxicity in HepG2 cells - 0 hour (AID 1224882). Also: nearly all actives have a fitted effect of over 35% in size. Summed up: as §1
A short description of experiment [8]: A CellTox Green Cytotoxicity Assay to monitor cytotoxicity in HepG2 cells - 32 hour (AID 1224883). Also: nearly all actives have a fitted effect of over 50% in size. Summed up: as §1
Experiment [9] can be described thus: A CellTox Green Cytotoxicity Assay to monitor cytotoxicity in HEK293 cells - 8 hour (AID 1224884). Also: nearly all actives have a fitted effect of over 35% in size. Summed up: as §4
Experiment [10] is described as follows: qHTS RealTime-Glo MT Cell Viability Assay in HepG2 cells - 16 hour (AID 1224885). Also: nearly all actives have a fitted effect of over 50% in size. The gist of the method:
as §2

The nature of experiment [11]: qHTS RealTime-Glo MT Cell Viability Assay in HEK293 cells - 8 hour (AID 1224887). Also: top concentration of the series differs between compounds; nearly all actives have a fitted effect of over 50% in size. Summed up: as §3
Experiment [12] can be described thus: A CellTox Green Cytotoxicity Assay to monitor cytotoxicity in HEK293 cells - 16 hour (AID 1224888). Also: nearly all actives have a fitted effect of over 35% in size. Summed up:
as §4

Experiment [13] can be described thus: qHTS RealTime-Glo MT Cell Viability Assay in HepG2 cells - 0 hour (AID 1224889). Also: nearly all actives have a fitted effect of over 50% in size. Summed up: as §2
The nature of experiment [14]: A CellTox Green Cytotoxicity Assay to monitor cytotoxicity in HepG2 cells - 8 hour (AID 1224890). Also: nearly all actives have a fitted effect of over 45% in size. Also: potency is read from the fitted curve at half-maximal effect. The gist of the method: as §1
Experiment [15] is described as follows: qHTS assay to identify small molecule antagonists of the estrogen receptor alpha (ER-alpha) signaling pathway using the BG1 cell line in the presence of 0.1 nM 17-beta-estradiol - cell viability counter screen (AID 1259241). Also: nearly all actives have a fitted effect of over 40% in size. The gist of the method: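 Viability in VM7Luc4E2 cells after 22 hr compound exposure under 0.1 nM 17beta-estradiol stimulation, by CellTiter-Fluor.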

Experiment [16] is described as follows: qHTS assay to identify small molecule antagonists of the androgen receptor (AR) signaling pathway using the MDA cell line in the presence of 0.5 nM R1881 - cell viability counter screen (AID 1259242). Also: nearly all actives have a fitted effect of over 45% in size. Summed up:
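Live-cell protease fluorescence, CellTiter-Fluor, 30 min at 37C. Cells: MDA-kb2, 3,000/well, preincubated 5 hr. Compounds plus 0.5 nM R1881 final, 16 hr, 37C, 0% CO2.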

Experiment [17] addresses Estrogen receptor (Homo sapiens) (UniProt P03372). Description: qHTS assay to identify small molecule antagonists of the estrogen receptor alpha (ER-alpha) signaling pathway using the BG1 cell line in the presence of 0.1 nM 17-beta-estradiol (AID 1259244). Also: nearly all actives have a fitted effect of over 50% in size. Summed up:
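Luminescence after ONE-Glo (30 min, room temperature) measured ERE-luciferase activity in VM7Luc4E2 cells treated 22 h with compound and 0.1 nM final 17beta-estradiol as stimulator.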

Experiment [18] in a line: qHTS assay to identify small molecule phospholipidosis (PLD) inducers (AID 1259344; active = well fitted curve in the direction sought with a large enough effect; an effect the other way counts as inactive or inconclusive). Summed up:
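Image-based: LipidTOX Red pit count/intensity per well and per cell; HepG2, 24 h compound at 37 C, PFA fixation, Hoechst counterstain.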

The nature of experiment [19]: qHTS assay to identify small molecule HDAC inhibitors (AID 1259364). The gist of the method: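 HCT-116 (wild type), 1,500 cells/well, overnight; compound 2 hr 37C 5% CO2; HDAC-Glo I/II reagent 30 min RT; luminescence readout.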
The nature of experiment [20]: qHTS RealTime-Glo MT Cell Viability Assay in HEK293 cells - 24 hour (AID 1224886). The gist of the method: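 Assay medium contained NanoLuc luciferase plus cell-permeant prosubstrate, added with HEK293 cells at 600 cells/well. After 5 h at 37 C/5% CO2 compounds were added; plates stayed at 37 C for 40 h with serial luminescence reads.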

The structures appear in SMILES notation. Records with an inconclusive call do not appear. Active and inactive are the calls of the source. Unless noted, calls follow the shape of the dose curve; as a rule, active = well fitted curve in the direction sought with a large enough effect in the repeat runs; inconclusive = weak or mixed curves; inactive = no such curve, though single readings can be large; an effect the other way counts as inactive or inconclusive.

Sequence of Estrogen receptor (Homo sapiens) (P03372 whole entry, looked up): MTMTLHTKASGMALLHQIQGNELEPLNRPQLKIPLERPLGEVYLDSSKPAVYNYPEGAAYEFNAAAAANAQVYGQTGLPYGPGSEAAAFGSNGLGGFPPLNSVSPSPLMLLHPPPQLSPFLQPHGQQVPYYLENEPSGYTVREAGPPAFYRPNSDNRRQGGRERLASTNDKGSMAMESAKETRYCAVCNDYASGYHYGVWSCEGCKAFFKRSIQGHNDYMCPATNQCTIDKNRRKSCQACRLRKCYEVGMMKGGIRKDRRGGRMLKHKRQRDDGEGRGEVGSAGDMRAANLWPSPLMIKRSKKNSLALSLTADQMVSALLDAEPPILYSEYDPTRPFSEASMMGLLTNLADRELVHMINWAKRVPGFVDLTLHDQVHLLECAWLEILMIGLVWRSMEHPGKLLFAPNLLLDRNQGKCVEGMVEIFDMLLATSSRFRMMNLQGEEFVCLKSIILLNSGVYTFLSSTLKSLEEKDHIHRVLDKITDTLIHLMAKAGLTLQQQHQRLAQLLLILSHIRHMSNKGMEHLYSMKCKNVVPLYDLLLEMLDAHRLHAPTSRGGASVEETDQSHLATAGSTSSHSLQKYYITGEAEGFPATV

`NS(=O)(=O)c1ccc(Cl)c(S(N)(=O)=O)c1`: the Potency entry in experiment [1], in [3], in experiment [4], in [6], in experiment [7] and in experiment [8] was “inactive” each time. Further, the Potency entry in [9], in [11], in [12], in experiment [13], in experiment [14] and in experiment [15] was “inactive” throughout. Besides, the Potency entry in [16] and in [17] was “inactive” throughout. Besides, the compound was called inactive in experiment [2], in experiment [5], in [10] and in experiment [18].
With `CO[Si](CCCCl)(OC)OC`, the Potency entry in experiment [1], in experiment [3], in [4], in experiment [6], in [7] and in experiment [8] was “inactive” in each case. The Potency entry in [9], in experiment [12], in experiment [13], in [14], in experiment [15] and in experiment [16] was “inactive” each time. Further, the Potency entry in experiment [17] and in [19] was “inactive” each time. Moreover, the call in [2], in experiment [5] and in [10] was inactive.
Consider `C=CCOCC(CO)(COCC=C)COCC=C`, for which the Potency result in experiment [1], in experiment [3], in experiment [4], in experiment [6], in experiment [7] and in experiment [8] was “inactive” in each case. Moreover, the Potency entry in experiment [9], in [20], in [11], in [12], in [13] and in experiment [14] was “inactive” in each case. The Potency entry in [16], in [17] and in experiment [19] was “inactive” in each case. Moreover, the compound was called inactive in experiment [2], in experiment [5] and in experiment [10].
`CNCc1ccccc1`: the Potency entry in [1], in experiment [3], in experiment [4], in [6], in experiment [7] and in [8] was “inactive” in each case. The Potency result in experiment [9], in experiment [11], in experiment [12], in [13], in [14] and in [16] was “inactive” in each case. The outcome in [2], in [5], in [10] and in [18] was inactive.
As for `C=CCOC(=O)c1ccc(C(=O)OCC=C)c(C(=O)OCC=C)c1`, the Potency entry in experiment [1], in experiment [3], in experiment [4], in experiment [6], in experiment [7] and in [8] was “inactive” each time. For the same compound, the Potency entry in experiment [9], in experiment [20], in experiment [11], in [12], in [13] and in [14] was “inactive” throughout. Besides, the Potency entry in experiment [16], in [17] and in [19] was “inactive” each time. For the same compound, the compound was called inactive in experiment [2], in [5] and in experiment [10].
Take `CC(C)CCCC(C)CC=O` (stereo not given): the Potency entry in experiment [1], in [3], in experiment [4], in [6], in [7] and in experiment [8] was “inactive” in each case. Besides, the Potency result in [9], in experiment [11], in experiment [12], in experiment [13], in [15] and in [16] was “inactive” throughout. Moreover, the Potency entry in [17] and in experiment [19] was “inactive” throughout. In addition, the compound was classed as inactive in [2], in experiment [5] and in experiment [10]. For the same compound, the Potency in experiment [14] is 21.9 µM (active).
For the compound `CCOc1ccc(NC(=O)OC(C)C)cc1OCC`, the Potency result in experiment [1], in experiment [3], in experiment [4], in experiment [6], in experiment [7] and in [8] was “inactive” throughout. In addition, the Potency result in experiment [11], in [12], in [13], in experiment [14], in experiment [15] and in [16] was “inactive” throughout. In addition, the Potency result in experiment [19] is “inactive”. The result in experiment [2], in experiment [5] and in [10] was inactive.
For `C[CH2][Ge]([Cl])([CH2]C)[CH2]C`, the Potency entry in experiment [1], in experiment [3], in [4], in experiment [6], in experiment [7] and in experiment [8] was “inactive” each time. Besides, the Potency result in [9], in experiment [20], in experiment [11], in experiment [12], in [13] and in experiment [14] was “inactive” throughout. Moreover, the Potency result in experiment [16] and in [19] was “inactive” in each case. Moreover, the compound was classed as inactive in experiment [2], in experiment [5] and in experiment [10].
On to `CCC(C)(C)C1CCC(=O)CC1`, for which the Potency result in experiment [1], in [3], in experiment [4], in experiment [6], in experiment [7] and in experiment [8] was “inactive” each time. Further, the Potency entry in experiment [9], in [11], in [12], in experiment [13], in experiment [14] and in experiment [15] was “inactive” in each case. In addition, the Potency result in experiment [16] and in experiment [17] was “inactive” throughout. Further, the result in experiment [2], in experiment [5] and in [10] was inactive.

The values above are taken from PubChem BioAssay (Tox21).
